Data as given in PubChem BioAssay (Tox21).
Results filed as inconclusive are left out. Where a call stands in place of a potency, no number is given. Activity calls are given as the source filed them. Unless noted, the call rests on the fitted dose curve; in most records, active means well fitted curve in the direction sought with a large enough effect in the repeat runs; inconclusive means weak or mixed curves; inactive means no such curve, though single readings can be large; an effect the other way counts as inactive or inconclusive.

Assays:
[1] = qHTS assay to identify small molecule agonists of the RXR signaling pathway - cell viability counter screen (AID 1159529); further: nearly all actives have a fitted effect of over 50% in size; further: potency means the concentration at half of the fitted maximal effect
Outline: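 RXR-alpha-UAS-bla HEK 293T cells in medium with 2% charcoal-stripped FBS were preincubated 5 hr, then exposed to compounds for 16 hr at 37 C. Viability was read as CellTiter-Glo luminescence after 30 min at room temperature.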

[2] = qHTS assay to identify small molecule antagonists of the retinoid acid receptor (RAR) signaling pathway - cell viability counter screen (AID 1159551); further: nearly all actives have a fitted effect of over 35% in size; further: potency means the concentration at half of the fitted maximal effect
Outline: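 C3RL4 RARE-luciferase line; cpds + retinol 1 uM final, 6 h, 37 C/5% CO2; CellTiter-Glo ATP luminescence, 30 min RT.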

[3] = qHTS assay to identify small molecule antagonists of the retinoic acid receptor (RAR) signaling pathway (AID 1159552; further: nearly all actives have a fitted effect of over 50% in size; further: potency means the concentration at half of the fitted maximal effect)
Outline: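 RARE-luc C3RL4 cells; cpds + 1 uM (final) retinol, 6 hr, 37 C/5% CO2; luciferase reagent, 30 min RT, luminescence readout. Inhibitors of retinol-driven signal scored.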

[4] = qHTS assay to identify small molecule agonists of the retinoic acid receptor (RAR) signaling pathway (AID 1159553); further: potency means the concentration at half of the fitted maximal effect
Outline: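 RARE-luc C3RL4 cells; overnight attachment 37 C/5% CO2; compound (DMSO) 6 hr; luciferase reagent, 30 min RT; luminescence read-out.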

[5] = qHTS assay to identify small molecule antagonists of the estrogen related receptor (ERR) signaling pathway from Tox21 library - cell viability counter screen (AID 1224834); further: nearly all actives have a fitted effect of over 30% in size; further: potency means the concentration at half of the fitted maximal effect
Outline: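 Multiplexed viability counter screen in ERR cells: 17.5 h compound exposure at 37 C, CellTiter-Fluor added, 30 min at 37 C/5% CO2, fluorescence read.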

[6] = biological target: Luciferin 4-monooxygenase (Photinus pyralis) (UniProt P08659); experiment: qHTS assay to identify small molecule inhibitors of firefly luciferase (AID 1224835); further: nearly all actives have a fitted effect of over 25% in size; further: potency means the concentration at half of the fitted maximal effect
Outline: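 Quantitative HTS format; KM concentrations of both substrates. Purified P. pyralis FLuc activity quantified from luminescence images.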

[7] = qHTS assay to identify small molecule agonists of the constitutive androstane receptor (CAR) signaling pathway - cell viability counter screen (AID 1224836); further: nearly all actives have a fitted effect of over 45% in size; further: potency means the concentration at half of the fitted maximal effect
Outline: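 HepG2 cells stably carrying hCAR and a CYP2B6-2.2kb reporter were plated 4 h, then given compounds at 15 concentrations plus PK11195 (final 0.75 uM). After 23 h at 37 C, viability was read by CellTiter-Fluor fluorescence.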

[8] = qHTS assay to identify small molecule antagonists of the constitutive androstane receptor (CAR) signaling pathway - cell viability counter screen (AID 1224837); further: nearly all actives have a fitted effect of over 45% in size; further: potency means the concentration at half of the fitted maximal effect
Outline: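 Read-out: CellTiter-Fluor fluorescence after 23 hr at 37 C/5% CO2. Cells: HepG2 double-stable for hCAR and CYP2B6-2.2kb. Compounds tested at 15 concentrations in the presence of CITCO, final concentration 50 nM.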

[9] = qHTS assay to identify small molecule antagonists of the estrogen related receptor signaling pathway with the pleiotropic PPARgamma coactivator (PGC) from Tox21 10K library - cell viability counter screen (AID 1224840; active means well fitted cell-killing curve with a large enough effect in the repeat runs, not every such curve was filed as active; further: nearly all actives have a fitted effect of over 40% in size; further: potency means the concentration at half of the fitted maximal effect)
Outline: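 Fluorescence read-out of CellTiter-Fluor viability reagent, added after cells had been exposed to compound in DMSO for 17.5 h at 37 C; 30 min development at 37 C/5% CO2. Cells: PGC/ERR line, 2,000/well.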

[10] = biological target: Nuclear receptor subfamily 1 group I member 3 (Homo sapiens) (UniProt Q14994); experiment: qHTS assay to identify small molecule antagonists of the constitutive androstane receptor (CAR) signaling pathway (AID 1224838); further: nearly all actives have a fitted effect of over 40% in size; further: potency means the concentration at half of the fitted maximal effect
Outline: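 Read-out: ONE-Glo luciferase luminescence after 30 min at room temperature. HepG2-CYP2B6-hCAR double-stable cells, compounds in 15-point titration plus 50 nM CITCO final, 24 h at 37 C/5% CO2.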

[11] = biological target: Nuclear receptor subfamily 1 group I member 3 (Homo sapiens) (UniProt Q14994); experiment: qHTS assay to identify small molecule agonists of the constitutive androstane receptor (CAR) signaling pathway (AID 1224839); further: nearly all actives have a fitted effect of over 15% in size; further: potency means the concentration at half of the fitted maximal effect
Outline: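 HepG2 cells stably expressing hCAR and a CYP2B6-2.2kb luciferase reporter were treated with compounds at 15 concentrations plus 0.75 uM PK11195 (final) for 24 h at 37 C; luminescence was read after ONE-Glo addition.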

[12] = qHTS assay to identify small molecule antagonists of the estrogen related receptor signaling pathway with the pleiotropic PPARgamma coactivator (PGC) from Tox21 10K library (AID 1224841; call rule not given here; further: actives are mostly falling curves and most rising ones were filed inactive; nearly all actives have a fitted effect of over 50% in size; further: potency means the concentration at half of the fitted maximal effect)
Outline: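 Luminescence read-out (One-Glo luciferase reagent, 30 min at room temperature) from PGC/ERR cells exposed to DMSO-dissolved test compounds for 18 h at 37 C; cells, 2,000 per well, had been preincubated 6 h before compound transfer.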

[13] = qHTS assay to identify small molecule agonists of the estrogen related receptor signaling pathway with the pleiotropic PPARgamma coactivator (PGC) from Tox21 10K library (AID 1224842); further: nearly all actives have a fitted effect of over 15% in size
Outline: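 PGC/ERR reporter cells (NTP line) were seeded 2,000 per well, rested 6 h at 37 C/5% CO2, then pin-dosed with compounds in DMSO for 18 h at 37 C; luciferase read by One-Glo luminescence after 30 min at room temperature.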

Chain of Luciferin 4-monooxygenase (Photinus pyralis) (P08659 whole entry, looked up): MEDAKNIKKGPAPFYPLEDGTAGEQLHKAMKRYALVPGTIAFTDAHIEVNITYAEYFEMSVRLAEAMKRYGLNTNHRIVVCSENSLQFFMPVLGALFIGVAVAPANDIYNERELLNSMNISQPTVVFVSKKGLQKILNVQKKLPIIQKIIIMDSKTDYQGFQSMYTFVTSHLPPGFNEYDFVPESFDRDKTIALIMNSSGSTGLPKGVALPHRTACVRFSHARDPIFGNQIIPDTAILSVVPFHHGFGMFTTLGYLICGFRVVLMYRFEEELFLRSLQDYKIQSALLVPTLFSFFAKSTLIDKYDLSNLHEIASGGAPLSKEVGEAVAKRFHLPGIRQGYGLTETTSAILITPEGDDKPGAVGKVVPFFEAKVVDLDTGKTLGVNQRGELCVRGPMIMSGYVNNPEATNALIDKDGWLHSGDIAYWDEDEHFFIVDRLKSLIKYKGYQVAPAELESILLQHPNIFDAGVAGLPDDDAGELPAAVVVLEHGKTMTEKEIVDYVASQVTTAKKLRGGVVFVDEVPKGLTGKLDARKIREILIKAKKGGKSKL
Chain of Nuclear receptor subfamily 1 group I member 3 (Homo sapiens) (Q14994 whole entry, looked up): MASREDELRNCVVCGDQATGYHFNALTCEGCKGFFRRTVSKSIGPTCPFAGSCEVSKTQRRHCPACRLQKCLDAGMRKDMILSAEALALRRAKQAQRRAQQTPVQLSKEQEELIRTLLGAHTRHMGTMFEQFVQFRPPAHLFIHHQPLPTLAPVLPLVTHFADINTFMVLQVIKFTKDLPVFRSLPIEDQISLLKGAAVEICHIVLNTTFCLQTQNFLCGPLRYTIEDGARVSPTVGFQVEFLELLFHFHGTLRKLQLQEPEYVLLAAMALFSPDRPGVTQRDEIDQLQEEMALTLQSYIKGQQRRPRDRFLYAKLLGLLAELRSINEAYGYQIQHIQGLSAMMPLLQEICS

CN1[C@@H]2CC[C@H]1CC(OC(=O)c1cc(Cl)cc(Cl)c1)C2 (some centres not stated)
Potency [1]: 3.79 µM (active)
Potency [2]: inactive
Potency [3]: inactive
Potency [4]: inactive
Potency [5]: inactive
Potency [6]: inactive
Potency [7]: inactive
Potency [8]: inactive
Potency [9]: inactive

IC(I)=C(I)I
Potency [1]: 12.3 µM (active)
Potency [2]: 30.6 µM (active)
Potency [3]: 2.73 µM (active)
Potency [5]: 27.3 µM (active)
Potency [7]: 30.6 µM (active)
Potency [8]: 27.3 µM (active)
Potency [10]: 12.2 µM (active)
Potency [11]: inactive
Potency [9]: 24.3 µM (active)
Potency [12]: 21.7 µM (active)
Potency [13]: inactive

CC(C)(OO)c1ccccc1
Potency [1]: inactive
Potency [2]: inactive
Potency [3]: inactive
Potency [4]: inactive
Potency [6]: inactive
Potency [8]: inactive
Potency [11]: inactive
Potency [9]: inactive
Potency [12]: inactive
Potency [13]: inactive

CCOP(O)OCC
Potency [1]: inactive
Potency [2]: inactive
Potency [3]: inactive
Potency [4]: inactive
Potency [5]: inactive
Potency [6]: inactive
Potency [7]: inactive
Potency [8]: inactive
Potency [10]: inactive
Potency [11]: inactive
Potency [9]: inactive

O=C(O)COc1ccc(Cl)cc1
Potency [1]: inactive
Potency [2]: inactive
Potency [3]: inactive
Potency [4]: inactive
Potency [5]: inactive
Potency [6]: inactive
Potency [7]: inactive
Potency [8]: inactive
Potency [10]: inactive
Potency [9]: inactive
Potency [12]: inactive
Potency [13]: inactive

C=CC(=O)OC(C)(C)C
Potency [1]: inactive
Potency [2]: inactive
Potency [3]: inactive
Potency [4]: inactive
Potency [6]: inactive
Potency [7]: inactive
Potency [8]: inactive
Potency [10]: inactive
Potency [11]: inactive
Potency [9]: inactive

CCOP(=S)(Oc1ccc([N+](=O)[O-])cc1)c1ccccc1 (configuration not stated)
Potency [1]: inactive
Potency [2]: inactive
Potency [3]: inactive
Potency [4]: inactive
Potency [5]: inactive
Potency [6]: inactive
Potency [7]: inactive
Potency [8]: inactive
Potency [10]: inactive
Potency [9]: inactive
Potency [12]: inactive
Potency [13]: inactive

CC[C@H]1C[C@H]2[C@@H]3CCC4=CC(=O)CC[C@@H]4[C@H]3CC[C@]2(C)[C@H]1O
Potency [1]: inactive
Potency [2]: inactive
Potency [3]: inactive
Potency [4]: inactive
Potency [7]: inactive
Potency [8]: inactive
Potency [10]: inactive
Potency [11]: inactive
Potency [9]: inactive
Potency [13]: inactive

CC(C)(CCl)C(=O)Cl
Potency [1]: inactive
Potency [2]: inactive
Potency [3]: inactive
Potency [5]: inactive
Potency [6]: inactive
Potency [8]: inactive
Potency [10]: inactive
Potency [11]: inactive
Potency [9]: inactive

O=Cc1ccc2c(c1)OCO2
Potency [1]: inactive
Potency [2]: inactive
Potency [3]: inactive
Potency [4]: inactive
Potency [5]: inactive
Potency [6]: inactive
Potency [8]: inactive
Potency [9]: inactive

CCO[C@H]1O[C@@H]2OC3(C)CC[C@H]4[C@H](C)CC[C@@H]([C@H]1C)[C@@]24OO3
Potency [1]: inactive
Potency [2]: inactive
Potency [3]: inactive
Potency [4]: inactive
Potency [6]: inactive
Potency [7]: inactive
Potency [8]: inactive
Potency [10]: inactive
Potency [11]: 4.22 µM (active)
Potency [9]: inactive
Potency [12]: 0.668 µM (active)

COc1c(C(C)(C)C)cc([N+](=O)[O-])c(C)c1[N+](=O)[O-]
Potency [1]: inactive
Potency [2]: inactive
Potency [3]: inactive
Potency [4]: inactive
Potency [5]: inactive
Potency [6]: inactive
Potency [8]: inactive
Potency [10]: inactive
Potency [9]: inactive

COc1nn(C(=O)NS(=O)(=O)c2ccccc2OC(F)(F)F)c(=O)n1C
Potency [1]: inactive
Potency [2]: inactive
Potency [3]: inactive
Potency [4]: inactive
Potency [8]: inactive
Potency [10]: inactive
Potency [11]: inactive
Potency [9]: inactive
Potency [12]: inactive
Potency [13]: inactive

S=C=NCc1ccccc1
Potency [1]: inactive
Potency [2]: inactive
Potency [3]: inactive
Potency [4]: 69.3 µM (active)
Potency [5]: inactive
Potency [7]: inactive
Potency [11]: inactive
Potency [9]: inactive
Potency [12]: inactive
Potency [13]: inactive

C/C(=C\c1ccccc1)[N+](=O)[O-]
Potency [1]: inactive
Potency [2]: inactive
Potency [3]: 30.6 µM (active)
Potency [5]: 27.3 µM (active)
Potency [8]: 30.6 µM (active)
Potency [10]: 24.3 µM (active)
Potency [11]: inactive
Potency [12]: 30.6 µM (active)

CN(C)c1ccc(N(C)C)cc1
Potency [1]: inactive
Potency [2]: inactive
Potency [3]: inactive
Potency [4]: 12.2 µM (active)
Potency [5]: inactive
Potency [6]: 63.5 µM (active)
Potency [7]: inactive
Potency [8]: inactive
Potency [10]: inactive
Potency [11]: 61.3 µM (active)
Potency [9]: inactive

[O-][Cl+]O
Potency [1]: inactive
Potency [2]: inactive
Potency [3]: inactive
Potency [4]: inactive
Potency [6]: inactive
Potency [7]: inactive
Potency [8]: inactive
Potency [9]: inactive
Potency [12]: inactive
Potency [13]: inactive

O=S1(=O)OC(c2cc(Br)c(O)c(Br)c2)(c2cc(Br)c(O)c(Br)c2)c2ccccc21
Potency [1]: inactive
Potency [2]: 19.9 µM (active)
Potency [3]: 25 µM (active)
Potency [5]: 25 µM (active)
Potency [7]: 25 µM (active)
Potency [8]: 28.1 µM (active)
Potency [10]: 25 µM (active)
Potency [11]: inactive
Potency [9]: 25 µM (active)

C=CCOC(C)=O
Potency [1]: inactive
Potency [2]: inactive
Potency [3]: inactive
Potency [4]: 75.9 µM (active)
Potency [5]: inactive
Potency [8]: inactive
Potency [9]: inactive
